# Laboratory results as given in PMC7862700, “An all-to-all approach to the identification of sequence-specific readers for epigenetic DNA modifications on cytosine”.
# Columns and labels:
# Test in all cases: DAPPL (digital affinity profiling via proximity ligation, sequencing); 10 mM Tris-HCl pH 7.5, 50 mM NaCl, 1 mM DTT, 4% glycerol, room temperature, 30 min; GST-TFs on glutathione beads, 16-mer random dsDNA library, 0.1% formaldehyde crosslink after washing; high values mean tight binding
# FLI1 = target: T1, FLI1 (Homo sapiens, UniProt Q01543 1-452); conditions: protein: recombinant; tags: N-terminal GST; dsDNA, one strand shown
# T1 sequence: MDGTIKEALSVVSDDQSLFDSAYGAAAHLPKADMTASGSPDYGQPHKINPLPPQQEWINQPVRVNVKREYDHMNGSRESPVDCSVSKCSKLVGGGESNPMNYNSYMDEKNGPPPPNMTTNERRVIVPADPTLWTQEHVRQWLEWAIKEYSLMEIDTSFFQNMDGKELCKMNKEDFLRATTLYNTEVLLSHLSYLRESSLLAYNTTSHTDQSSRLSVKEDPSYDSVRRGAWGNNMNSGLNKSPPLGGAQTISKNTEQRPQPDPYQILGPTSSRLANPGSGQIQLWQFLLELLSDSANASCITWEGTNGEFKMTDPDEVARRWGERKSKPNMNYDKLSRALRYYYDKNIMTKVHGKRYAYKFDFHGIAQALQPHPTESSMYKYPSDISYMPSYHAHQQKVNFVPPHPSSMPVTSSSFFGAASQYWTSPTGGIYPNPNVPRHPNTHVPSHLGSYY
# Procedure, shortened: (§1)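 Pools of DNA-barcoded human transcription factors, expressed in yeast as GST fusions on glutathione beads and combined with a tag-only sample, were incubated with 200 nmole of a 16-mer random double-stranded DNA library. Incubation took 30 min at room temperature in Tris/NaCl/DTT/glycerol buffer and was followed by washing, 0.1% formaldehyde crosslinking, proximity ligation (BsaI/T4 ligase, 1 h, 37 °C), PCR amplification and sequencing on an Illumina NextSeq500. Binding signal is the ratio of a hexamer's read frequency for a factor to its frequency for the tag-only sample.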
# ELK1 = target: T2, ELK1 (Homo sapiens, UniProt P19419 1-428); conditions: protein: recombinant; tags: N-terminal GST; dsDNA, one strand shown
# T2 sequence: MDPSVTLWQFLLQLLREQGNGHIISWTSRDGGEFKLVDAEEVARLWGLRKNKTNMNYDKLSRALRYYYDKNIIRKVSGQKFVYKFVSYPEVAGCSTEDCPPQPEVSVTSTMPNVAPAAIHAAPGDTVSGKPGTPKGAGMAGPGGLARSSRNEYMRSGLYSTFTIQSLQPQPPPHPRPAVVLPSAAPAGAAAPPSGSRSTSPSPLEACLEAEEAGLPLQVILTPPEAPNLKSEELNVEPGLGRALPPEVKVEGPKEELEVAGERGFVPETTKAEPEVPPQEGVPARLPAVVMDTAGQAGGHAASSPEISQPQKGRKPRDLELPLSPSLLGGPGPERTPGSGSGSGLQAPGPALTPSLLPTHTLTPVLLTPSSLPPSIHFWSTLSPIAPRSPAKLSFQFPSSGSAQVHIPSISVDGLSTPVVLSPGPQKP
# Procedure, shortened: as §1
# GABPA = target: T3, GABPA (Homo sapiens, UniProt Q06546 1-454); conditions: protein: recombinant; tags: N-terminal GST; dsDNA, one strand shown
# T3 sequence: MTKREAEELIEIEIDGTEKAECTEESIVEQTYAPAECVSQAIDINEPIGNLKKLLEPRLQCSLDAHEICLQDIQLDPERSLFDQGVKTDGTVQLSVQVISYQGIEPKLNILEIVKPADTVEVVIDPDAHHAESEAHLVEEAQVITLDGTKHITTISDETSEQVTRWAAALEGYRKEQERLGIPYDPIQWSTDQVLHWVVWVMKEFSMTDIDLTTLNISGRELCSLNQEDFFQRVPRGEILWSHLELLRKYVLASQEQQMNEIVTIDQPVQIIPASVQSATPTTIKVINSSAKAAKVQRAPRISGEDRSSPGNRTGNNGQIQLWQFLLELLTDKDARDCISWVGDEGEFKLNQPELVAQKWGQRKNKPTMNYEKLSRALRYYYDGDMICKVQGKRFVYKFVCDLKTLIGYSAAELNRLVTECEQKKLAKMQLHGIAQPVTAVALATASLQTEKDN
# Procedure, shortened: as §1
# ERG = target: T4, ERG (Homo sapiens, UniProt P11308 1-479); conditions: protein: recombinant; tags: N-terminal GST; dsDNA, one strand shown
# T4 sequence: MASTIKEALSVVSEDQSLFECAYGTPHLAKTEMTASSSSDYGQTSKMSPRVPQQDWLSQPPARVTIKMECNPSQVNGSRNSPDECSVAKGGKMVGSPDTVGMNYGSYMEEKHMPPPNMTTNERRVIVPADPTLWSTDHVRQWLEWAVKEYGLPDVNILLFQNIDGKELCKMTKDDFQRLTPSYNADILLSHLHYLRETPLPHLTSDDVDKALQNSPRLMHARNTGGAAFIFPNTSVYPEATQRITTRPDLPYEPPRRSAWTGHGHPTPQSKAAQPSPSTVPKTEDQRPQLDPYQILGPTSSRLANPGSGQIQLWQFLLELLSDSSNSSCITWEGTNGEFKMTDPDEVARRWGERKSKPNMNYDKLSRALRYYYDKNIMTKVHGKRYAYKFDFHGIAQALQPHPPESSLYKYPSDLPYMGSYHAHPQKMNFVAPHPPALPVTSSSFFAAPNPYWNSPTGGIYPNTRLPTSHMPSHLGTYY
# Procedure, shortened: as §1
# ELF1 = ELF1 (Homo sapiens, UniProt P32519 1-619); conditions: protein: recombinant; tags: N-terminal GST; dsDNA, one strand shown
# Procedure, shortened: as §1
# EHF = target: T5, EHF (Homo sapiens, UniProt Q9NZC4 1-300); conditions: protein: recombinant; tags: N-terminal GST; dsDNA, one strand shown
# T5 sequence: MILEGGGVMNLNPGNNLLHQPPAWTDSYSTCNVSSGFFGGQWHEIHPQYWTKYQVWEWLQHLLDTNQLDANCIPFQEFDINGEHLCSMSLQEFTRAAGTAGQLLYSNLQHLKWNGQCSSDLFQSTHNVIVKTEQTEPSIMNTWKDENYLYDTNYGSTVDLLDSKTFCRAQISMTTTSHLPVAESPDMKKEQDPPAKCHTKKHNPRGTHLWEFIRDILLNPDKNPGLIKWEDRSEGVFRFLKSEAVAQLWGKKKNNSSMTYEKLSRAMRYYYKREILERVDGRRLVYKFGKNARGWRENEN
# Procedure, shortened: as §1
# SPI1 = SPI1 (Homo sapiens, UniProt P17947 1-270); conditions: protein: recombinant; tags: N-terminal GST; dsDNA, one strand shown
# Procedure, shortened: as §1
# SPIB = SPIB (Homo sapiens, UniProt Q01892 1-262); conditions: protein: recombinant; tags: N-terminal GST; dsDNA, one strand shown
# Procedure, shortened: as §1
# ELK3 = target: T6, ELK3 (Homo sapiens, UniProt P41970 1-407); conditions: protein: recombinant; tags: N-terminal GST; dsDNA, one strand shown
# T6 sequence: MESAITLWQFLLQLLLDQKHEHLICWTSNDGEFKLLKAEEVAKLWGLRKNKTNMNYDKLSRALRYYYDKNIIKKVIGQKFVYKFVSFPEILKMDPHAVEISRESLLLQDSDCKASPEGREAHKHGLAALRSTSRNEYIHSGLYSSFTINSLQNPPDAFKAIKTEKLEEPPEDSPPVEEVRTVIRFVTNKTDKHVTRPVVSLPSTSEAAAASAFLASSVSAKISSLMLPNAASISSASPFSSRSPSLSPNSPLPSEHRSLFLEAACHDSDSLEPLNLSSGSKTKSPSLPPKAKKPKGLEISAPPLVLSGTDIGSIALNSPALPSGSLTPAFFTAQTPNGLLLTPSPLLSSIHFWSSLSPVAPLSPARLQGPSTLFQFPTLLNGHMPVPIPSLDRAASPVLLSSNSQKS
# Procedure, shortened: as §1
# FEV = target: T7, FEV (Homo sapiens, UniProt Q99581 1-238); conditions: protein: recombinant; tags: N-terminal GST; dsDNA, one strand shown
# T7 sequence: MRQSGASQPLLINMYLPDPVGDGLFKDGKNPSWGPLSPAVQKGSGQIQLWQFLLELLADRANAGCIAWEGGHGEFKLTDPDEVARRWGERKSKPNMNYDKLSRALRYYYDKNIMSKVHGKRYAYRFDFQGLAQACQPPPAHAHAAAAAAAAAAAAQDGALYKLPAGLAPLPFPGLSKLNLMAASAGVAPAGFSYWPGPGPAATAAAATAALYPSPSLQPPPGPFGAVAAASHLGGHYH
# Procedure, shortened: as §1
# ETV5 = ETV5 (Homo sapiens, UniProt P41161 1-510); conditions: protein: recombinant; tags: N-terminal GST; dsDNA, one strand shown
# Procedure, shortened: as §1
# HSF1 = HSF1 (Homo sapiens, UniProt Q00613 1-529); conditions: protein: recombinant; tags: N-terminal GST; chain copies: 3; dsDNA, one strand shown
# Procedure, shortened: as §1
# SPIC = target: T8, SPIC (Homo sapiens, UniProt Q8N5J4 1-248); conditions: protein: recombinant; tags: N-terminal GST; dsDNA, one strand shown
# T8 sequence: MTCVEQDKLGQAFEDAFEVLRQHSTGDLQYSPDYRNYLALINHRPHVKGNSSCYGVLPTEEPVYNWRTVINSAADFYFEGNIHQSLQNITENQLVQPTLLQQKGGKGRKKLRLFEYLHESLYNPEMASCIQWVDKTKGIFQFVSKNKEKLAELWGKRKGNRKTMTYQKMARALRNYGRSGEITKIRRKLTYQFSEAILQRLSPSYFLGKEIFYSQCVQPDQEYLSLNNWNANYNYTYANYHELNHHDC
# Procedure, shortened: as §1
# ELF4 = ELF4 (Homo sapiens, UniProt Q99607 1-663); conditions: protein: recombinant; tags: N-terminal GST; dsDNA, one strand shown
# Procedure, shortened: as §1
# ELK4 = target: T9, ELK4 (Homo sapiens, UniProt P28324-2 1-405); conditions: protein: recombinant; tags: N-terminal GST; dsDNA, one strand shown
# T9 sequence: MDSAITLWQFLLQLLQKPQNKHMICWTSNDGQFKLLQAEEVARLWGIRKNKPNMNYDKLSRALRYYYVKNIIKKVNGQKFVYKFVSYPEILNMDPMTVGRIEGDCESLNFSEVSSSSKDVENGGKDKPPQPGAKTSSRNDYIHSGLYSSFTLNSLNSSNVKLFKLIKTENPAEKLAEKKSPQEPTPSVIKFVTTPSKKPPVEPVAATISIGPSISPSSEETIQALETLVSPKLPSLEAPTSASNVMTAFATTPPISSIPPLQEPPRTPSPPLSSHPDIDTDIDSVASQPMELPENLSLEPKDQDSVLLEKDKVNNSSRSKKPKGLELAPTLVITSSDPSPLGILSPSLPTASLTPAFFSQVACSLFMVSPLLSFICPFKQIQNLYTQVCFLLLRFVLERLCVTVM
# Procedure, shortened: as §1
# ETV2 = target: T10, ETV2 (Homo sapiens, UniProt O00321 1-342); conditions: protein: recombinant; tags: N-terminal GST; dsDNA, one strand shown
# T10 sequence: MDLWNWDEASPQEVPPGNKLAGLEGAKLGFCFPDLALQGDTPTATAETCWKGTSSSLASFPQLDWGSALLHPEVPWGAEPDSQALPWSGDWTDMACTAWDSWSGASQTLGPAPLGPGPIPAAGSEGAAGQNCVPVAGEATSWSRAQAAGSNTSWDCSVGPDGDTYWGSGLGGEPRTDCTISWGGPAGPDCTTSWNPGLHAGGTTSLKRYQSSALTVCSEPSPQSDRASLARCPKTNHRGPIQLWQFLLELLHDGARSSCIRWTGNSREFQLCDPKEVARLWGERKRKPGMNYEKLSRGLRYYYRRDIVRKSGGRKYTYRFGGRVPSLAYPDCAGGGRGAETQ
# Procedure, shortened: as §1
# ELF3 = target: T11, ELF3 (Homo sapiens, UniProt P78545 1-371); conditions: protein: recombinant; tags: N-terminal GST; dsDNA, one strand shown
# T11 sequence: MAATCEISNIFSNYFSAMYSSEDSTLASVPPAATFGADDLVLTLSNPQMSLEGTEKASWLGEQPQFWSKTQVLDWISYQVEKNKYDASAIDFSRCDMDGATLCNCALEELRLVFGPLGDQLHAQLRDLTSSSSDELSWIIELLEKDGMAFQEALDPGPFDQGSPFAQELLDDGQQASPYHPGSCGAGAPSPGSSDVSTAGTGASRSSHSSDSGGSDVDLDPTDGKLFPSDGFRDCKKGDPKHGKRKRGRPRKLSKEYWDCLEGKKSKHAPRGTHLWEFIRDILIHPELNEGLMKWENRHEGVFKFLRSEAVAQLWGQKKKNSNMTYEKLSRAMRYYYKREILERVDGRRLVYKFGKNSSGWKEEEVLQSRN
# Procedure, shortened: as §1
# CRX = CRX (Homo sapiens, UniProt O43186 1-299); conditions: protein: recombinant; tags: N-terminal GST; dsDNA, one strand shown
# Procedure, shortened: as §1
# ETV1 = ETV1 (Homo sapiens, UniProt P50549 1-477); conditions: protein: recombinant; tags: N-terminal GST; dsDNA, one strand shown
# Procedure, shortened: as §1
# ETV5, sequence (P41161 whole entry): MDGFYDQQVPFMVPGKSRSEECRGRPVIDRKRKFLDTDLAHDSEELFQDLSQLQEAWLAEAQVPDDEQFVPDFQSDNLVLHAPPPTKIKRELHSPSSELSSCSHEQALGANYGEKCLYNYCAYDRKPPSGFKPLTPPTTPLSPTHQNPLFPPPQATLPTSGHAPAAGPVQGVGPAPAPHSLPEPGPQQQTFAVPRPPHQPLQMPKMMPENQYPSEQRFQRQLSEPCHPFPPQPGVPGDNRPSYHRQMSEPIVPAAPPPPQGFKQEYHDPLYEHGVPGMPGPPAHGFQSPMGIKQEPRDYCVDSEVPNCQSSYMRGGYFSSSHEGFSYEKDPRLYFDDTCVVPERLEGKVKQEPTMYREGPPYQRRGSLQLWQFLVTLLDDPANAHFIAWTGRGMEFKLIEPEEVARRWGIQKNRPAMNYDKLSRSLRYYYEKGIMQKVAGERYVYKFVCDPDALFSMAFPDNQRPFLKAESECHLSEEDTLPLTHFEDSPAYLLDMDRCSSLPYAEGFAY
# SPIB, sequence (Q01892 whole entry): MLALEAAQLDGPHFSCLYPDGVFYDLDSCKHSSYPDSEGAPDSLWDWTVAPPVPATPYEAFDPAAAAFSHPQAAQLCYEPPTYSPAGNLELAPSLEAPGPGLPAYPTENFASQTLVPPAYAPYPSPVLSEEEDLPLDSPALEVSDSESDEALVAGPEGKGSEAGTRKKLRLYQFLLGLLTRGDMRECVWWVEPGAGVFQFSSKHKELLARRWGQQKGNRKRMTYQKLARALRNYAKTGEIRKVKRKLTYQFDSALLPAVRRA
# ELF1, sequence (P32519 whole entry): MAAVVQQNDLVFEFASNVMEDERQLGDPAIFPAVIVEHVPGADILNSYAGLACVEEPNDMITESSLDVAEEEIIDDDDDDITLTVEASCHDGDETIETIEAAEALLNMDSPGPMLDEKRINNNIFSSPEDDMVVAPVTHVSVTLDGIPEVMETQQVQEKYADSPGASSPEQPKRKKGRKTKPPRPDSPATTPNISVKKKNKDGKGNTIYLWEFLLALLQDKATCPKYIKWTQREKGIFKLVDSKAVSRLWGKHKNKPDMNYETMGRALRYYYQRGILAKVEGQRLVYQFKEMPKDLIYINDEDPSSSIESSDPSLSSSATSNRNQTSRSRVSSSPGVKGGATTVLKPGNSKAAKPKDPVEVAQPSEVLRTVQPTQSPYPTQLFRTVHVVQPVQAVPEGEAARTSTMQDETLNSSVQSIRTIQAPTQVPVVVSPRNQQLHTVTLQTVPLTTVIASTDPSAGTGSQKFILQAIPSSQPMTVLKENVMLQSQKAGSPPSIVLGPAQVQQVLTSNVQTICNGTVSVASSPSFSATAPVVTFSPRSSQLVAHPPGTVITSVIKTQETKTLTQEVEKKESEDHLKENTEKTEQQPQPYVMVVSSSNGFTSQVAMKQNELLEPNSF
# ETV1, sequence (P50549 whole entry): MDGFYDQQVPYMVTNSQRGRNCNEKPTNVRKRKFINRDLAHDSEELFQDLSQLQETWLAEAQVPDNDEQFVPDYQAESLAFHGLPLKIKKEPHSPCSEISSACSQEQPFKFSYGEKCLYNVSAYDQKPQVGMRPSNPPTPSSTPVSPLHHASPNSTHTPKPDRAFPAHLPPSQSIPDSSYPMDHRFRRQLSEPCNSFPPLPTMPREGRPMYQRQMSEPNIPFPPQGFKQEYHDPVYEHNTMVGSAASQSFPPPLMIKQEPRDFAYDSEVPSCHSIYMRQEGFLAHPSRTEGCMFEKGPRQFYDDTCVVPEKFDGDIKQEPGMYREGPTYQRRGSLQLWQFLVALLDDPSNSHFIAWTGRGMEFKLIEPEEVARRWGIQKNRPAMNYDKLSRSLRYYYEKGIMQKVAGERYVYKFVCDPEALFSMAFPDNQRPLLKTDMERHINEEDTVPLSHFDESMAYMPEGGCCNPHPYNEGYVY
# CRX, sequence (O43186 whole entry): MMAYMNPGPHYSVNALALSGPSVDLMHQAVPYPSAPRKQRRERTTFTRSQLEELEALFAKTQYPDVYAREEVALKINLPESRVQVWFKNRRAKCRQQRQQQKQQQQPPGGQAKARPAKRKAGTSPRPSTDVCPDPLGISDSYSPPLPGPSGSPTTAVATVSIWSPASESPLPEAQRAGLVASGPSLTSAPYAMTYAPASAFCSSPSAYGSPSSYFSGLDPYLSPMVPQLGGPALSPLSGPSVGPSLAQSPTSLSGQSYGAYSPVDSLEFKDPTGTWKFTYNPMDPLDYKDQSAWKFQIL
# HSF1, sequence (Q00613 whole entry): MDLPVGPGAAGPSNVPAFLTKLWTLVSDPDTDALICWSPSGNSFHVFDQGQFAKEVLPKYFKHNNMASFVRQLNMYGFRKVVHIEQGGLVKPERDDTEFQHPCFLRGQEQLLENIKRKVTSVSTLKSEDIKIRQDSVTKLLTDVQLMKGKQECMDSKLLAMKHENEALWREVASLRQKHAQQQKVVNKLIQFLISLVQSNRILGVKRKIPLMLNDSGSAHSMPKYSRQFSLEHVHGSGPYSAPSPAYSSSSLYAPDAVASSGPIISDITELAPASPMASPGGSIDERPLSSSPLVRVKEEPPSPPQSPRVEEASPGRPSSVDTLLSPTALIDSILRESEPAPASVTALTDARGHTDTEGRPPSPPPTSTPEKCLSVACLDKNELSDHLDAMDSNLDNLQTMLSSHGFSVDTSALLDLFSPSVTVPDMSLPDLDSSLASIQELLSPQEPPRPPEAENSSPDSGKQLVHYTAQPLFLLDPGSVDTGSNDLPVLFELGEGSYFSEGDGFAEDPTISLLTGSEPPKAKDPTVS
# ELF4, sequence (Q99607 whole entry): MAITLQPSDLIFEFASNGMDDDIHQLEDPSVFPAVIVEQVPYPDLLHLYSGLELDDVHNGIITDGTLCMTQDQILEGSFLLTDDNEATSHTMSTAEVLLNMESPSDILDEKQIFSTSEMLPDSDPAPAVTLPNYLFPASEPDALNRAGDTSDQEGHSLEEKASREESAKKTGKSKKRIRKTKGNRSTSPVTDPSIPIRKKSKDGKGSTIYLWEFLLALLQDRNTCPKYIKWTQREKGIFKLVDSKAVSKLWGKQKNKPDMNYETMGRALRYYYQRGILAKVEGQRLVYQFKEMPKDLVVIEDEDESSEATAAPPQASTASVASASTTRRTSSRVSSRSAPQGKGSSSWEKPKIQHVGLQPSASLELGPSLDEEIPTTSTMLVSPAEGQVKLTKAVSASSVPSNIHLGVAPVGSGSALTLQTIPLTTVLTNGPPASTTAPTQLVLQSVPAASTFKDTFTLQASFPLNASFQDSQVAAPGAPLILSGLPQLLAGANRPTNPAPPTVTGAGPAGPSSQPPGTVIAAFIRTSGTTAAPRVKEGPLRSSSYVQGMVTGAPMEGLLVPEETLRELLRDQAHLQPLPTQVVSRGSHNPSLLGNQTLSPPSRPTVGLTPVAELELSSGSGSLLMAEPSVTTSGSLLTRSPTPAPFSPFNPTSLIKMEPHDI
sequence,measurement,setting,value
TCTTTG,binding signal,FLI1,"1.18 fold enrichment (6-mer frequency, TF over GST control)"
same,binding signal,ELK1,"1.18 fold enrichment (6-mer frequency, TF over GST control)"
same,binding signal,GABPA,"1.2 fold enrichment (6-mer frequency, TF over GST control)"
same,binding signal,ERG,"1.25 fold enrichment (6-mer frequency, TF over GST control)"
same,binding signal,ELF1,"1.25 fold enrichment (6-mer frequency, TF over GST control)"
same,binding signal,EHF,"1.21 fold enrichment (6-mer frequency, TF over GST control)"
same,binding signal,SPI1,"1.21 fold enrichment (6-mer frequency, TF over GST control)"
same,binding signal,SPIB,"1.05 fold enrichment (6-mer frequency, TF over GST control)"
same,binding signal,ELK3,"1.31 fold enrichment (6-mer frequency, TF over GST control)"
same,binding signal,FEV,"1.09 fold enrichment (6-mer frequency, TF over GST control)"
same,binding signal,ETV5,"1.16 fold enrichment (6-mer frequency, TF over GST control)"
same,binding signal,HSF1,"1.24 fold enrichment (6-mer frequency, TF over GST control)"
same,binding signal,SPIC,"1.13 fold enrichment (6-mer frequency, TF over GST control)"
same,binding signal,ELF4,"1.17 fold enrichment (6-mer frequency, TF over GST control)"
same,binding signal,ELK4,"1.2 fold enrichment (6-mer frequency, TF over GST control)"
same,binding signal,ETV2,"1.05 fold enrichment (6-mer frequency, TF over GST control)"
same,binding signal,ELF3,"1.18 fold enrichment (6-mer frequency, TF over GST control)"
same,binding signal,CRX,"1.27 fold enrichment (6-mer frequency, TF over GST control)"
same,binding signal,ETV1,"1.1 fold enrichment (6-mer frequency, TF over GST control)"
